High-throughput results from PubChem.
The full list was thinned out, with hits kept by preference.
Methyltransferases = Primary Screen for Target Class Profiling of Small Molecule Inhibitors of Methyltransferases. calls only at 40 µM. purified enzyme, MTase-Glo SAH luminescence; hits give low values. AID 1745853, 2022. hit rate 3.9% among 25,000; call rule not given here
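Each enzyme was reacted with SAM and its substrate, with compounds tested once at 40 uM; SAH formed was read by MTase-Glo luminescence.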
MTase-Glo counter = inhibits MTase-Glo coupling enzymes without methyltransferase; shares compounds with Methyltransferases; MTase-Glo coupled enzymes, SAH conversion luminescence, no MTase; Potency, µM (top dose mostly 57.3 µM), actives largely listed as inhibitors; hit rate 6% among 180; AID 1745851; active means well fitted inhibition curve with a large enough effect
Hits are given with their value; . = inactive; + = active, no number.

SMILES	Methyltransferases	others
COc1cc(OC)cc(C(=O)NCC2CCCN(C(=O)CCNC(C)=O)C2)c1 (stereo unspecified)	.
Cc1ccc(Cn2c(=O)c3ccccc3n3c(CCC(=O)NCc4ccccc4)nnc23)cc1	.
CC(C)=CCC/C(C)=C/CO[C@@H]1O[C@H](CO)[C@@H](O)[C@H](O)[C@H]1O	.
C=CC1(C)CC(O)C2(CCC3C(C)(C(=O)O)CCCC3(C)C2=O)C1 (stereo unspecified)	.
CSCCC(NS(=O)(=O)c1ccc2c(c1)oc(=O)n2C)C(=O)N1CCN(c2ccc(C)cc2)C(C)C1 (stereo unspecified)	.
COc1ccc(C(=O)N2CCCCC23Cc2ccccc2NC3=O)cc1 (stereo unspecified)	.
COc1ccc(-c2cc(C(O)C3CCCCN3)c3ccccc3n2)cc1 (stereo unspecified)	.
O=C(NC1CCN(Cc2ccccc2)CC1)C1CCCN(c2cnc3nccnc3c2)C1 (stereo unspecified)	.
Cc1ccc(NC(=O)N2CCCN(CCn3nc4n(c3=O)CCCC4)CC2)cc1F	.
COc1cc(CC(COC2OC(CO)C(O)C(O)C2O)c2cc(/C=C/CO)cc(OC)c2O)ccc1O (stereo unspecified)	.
Cc1ccc(NC(=O)c2sc(=S)n3c2[nH]c(=O)c2cc(Cl)ccc23)c(C)c1	.
Cc1cccc(-c2nnn3c2nc(N2CCCC2)c2ccccc23)c1	.
CCNC(=O)N1CC[C@H]2CC(=O)N(CCc3cccc(OC)c3OC)CC[C@H]2C1	.
Nc1ncnc2c1c(-c1cccc(OCc3ccccc3)c1)cn2C1CC(CN2CCCC2)C1 (stereo unspecified)	+
Cc1nn(C(=O)CCC(=O)N2CCC(Cc3nncn3CC3CC3)CC2)c2ccccc12	+	MTase-Glo counter=.
CC1=C[C@@H](CN(CC2CC2)CC2CC2)[C@H](C(C)C)C[C@H]1Cc1nc2ccncc2[nH]1	+	MTase-Glo counter=35µM
COc1cc2c(cc1OC)[C@@H]1[C@H](O)[C@@H](OC)C=C3CCN(C2)[C@H]31	.
CN1CCCN(C[C@@H]2CN(C(=O)c3ccn(C)n3)C[C@@H]2CO)CC1	.
CC1=CC(=O)C2(OC3OC(C)C(O)C(OC(=O)/C=C/c4ccccc4)C3O)C=COC(OC3OC(CO)C(O)C(O)C3O)C12 (stereo unspecified)	+
CC1(C(=O)NCc2ccccc2Cl)Cn2cnc(C(=O)NCCc3cccs3)c2C(=O)N1C1CC1 (stereo unspecified)	.
O=C1OCC2(CCN(Cc3c[nH]c4ccccc34)C2)N1Cc1ccccc1 (stereo unspecified)	.
Cc1ccc(C(C(=O)O)N2CCC(CCN3CCCC3=O)CC2)cc1C (stereo unspecified)	.
COc1ccc2nc([C@H]3CCN(C4CCCCC4)C3)[nH]c2c1	+	MTase-Glo counter=.
Cc1cccc(C#Cc2ccccc2)n1	.
FC(F)(F)c1ccnc(N2CC[C@H](c3nnc(-c4ccncc4)o3)C2)n1	+	MTase-Glo counter=.
SMILES	Methyltransferases	others
CC(=O)Nc1ccc2c(c1)S(=O)(=O)N=C(CC(C)C)N2c1ccccc1	.
O=C1[C@@H]2C[C@@H](CN2Cc2ccc3c(c2)OCO3)Oc2ccccc2N1CC1CC1	.
C[C@@H]1O[C@@H](O[C@H]2[C@H](O)[C@@H](O[C@@H]3O[C@H](CO)[C@@H](O)[C@H](O[C@@H]4O[C@H](CO)[C@@H](O)[C@H](O)[C@H]4O)[C@H]3O)[C@H](O[C@H]3CC[C@@]4(C)C(=CC[C@@H]5C4CC[C@@]4(C)C5C[C@@H]5OC6(CC[C@@](C)(CO[C@@H]7O[C@H](CO)[C@@H](O)[C@H](O)[C@H]7O)O6)[C@@H](C)[C@@H]54)C3)O[C@@H]2CO)[C@H](O)[C@H](O)[C@H]1OC1OC(CO)C(O)C(O)C1O (stereo partly specified)	.
Cc1cnc(C2CC2)n1C1CCCN(Cc2ccccc2)C1 (stereo unspecified)	+	MTase-Glo counter=.
CC(C)NC(=O)N1CCCC1c1noc(CCC(=O)NCC2CC2)n1 (stereo unspecified)	.
COCCN(CCOC)C(=O)[C@@H](C)C1CC[C@@]2(C)CC[C@H](NC(=O)c3cncnc3)[C@@H](C)[C@@H]2[C@H]1O (stereo partly specified)	.
CCCn1c(=O)c2ccc(C(=O)NC(C)C)cc2n2c(=O)n(Cc3ccc(F)cc3)nc12	.
O=C(NC1CCCC1)NC1CCN(c2nc3ncccc3o2)C1 (stereo unspecified)	.
c1ccc2c(Oc3nc(Nc4ccc(N5CCOCC5)cc4)c4ncn(C5CCCCC5)c4n3)cccc2c1	+
Cc1ccc(C(C)NC(=O)CN2C(=O)C3(CCNCC3)Nc3ccccc32)cc1 (stereo unspecified)	.
Cc1cc(C)cc(N2C(=O)c3ccccc3CC2(C)C(=O)NCc2ccccc2)c1 (stereo unspecified)	.
CC(C)c1ccccc1OC(=O)NCCc1ccc2ccccc2c1	.
O=C(O)Cc1ccc2oc(-c3ccc(NC(=O)/C=C/c4ccc(Br)cc4)c(F)c3)nc2c1	.
C=C[C@H]1[C@H](O[C@@H]2O[C@H](CO)[C@@H](O)[C@H](OC(=O)/C=C/c3ccc(O)c(OC)c3)[C@H]2O)OC=C2C(=O)OCC[C@]21O	+
CCc1ccc(N2C(=O)c3nc4ccccc4n3CC2(C)C(=O)NC2CCCC2)cc1 (stereo unspecified)	.
CCCOc1ccc(CN2C(=O)c3cc4ccccc4n3CC2(C)C(=O)NCc2ccccc2)cc1 (stereo unspecified)	.
CN(C)c1nc2c(c(N3C[C@@H](CN4CCCC4)[C@@H](CO)C3)n1)CCCC2	+	MTase-Glo counter=14µM
COc1ccc(N2CCN(C(=O)c3cc(NC(C)=O)cc4nc(C)ccc34)CC2)cc1	+	MTase-Glo counter=.
O=C(CCc1ccccc1)N1CCNc2cnc(Nc3cccnc3)nc2C1	+	MTase-Glo counter=.
COCCN1C(=O)c2cc3occc3n2CC1(C)C(=O)NC1CCC(C)CC1 (stereo unspecified)	.
CC1(C(=O)NC2CCCCCCC2)Cc2ccccc2C(=O)N1CCN1CCOCC1 (stereo unspecified)	.
CCn1nc(C)c(CNC(=O)c2cc(COc3ccc4ncccc4c3)on2)c1C	.
COc1ccc(C(=O)N[C@@H]2CN(C(=O)Nc3cccc(C(F)(F)F)c3)CCC[C@H]2O)cc1	.
Cc1cccc(CSc2nnc3n(CCCOC(C)C)c(=O)c4cc(Cl)ccc4n23)c1	.
Cc1ccccc1-c1cc(N2CCN(C)CC2)ncc1N(C)C(=O)C(C)(C)c1cc(C(F)(F)F)cc(C(F)(F)F)c1	.
SMILES	Methyltransferases	others
C/C=C(/C=C(C)/C=C/C=C/C=C(\C)C(=O)C12OC1C(O)(CCO)NC2=O)C(=O)OC (stereo unspecified)	.
O=C(c1ccncc1)N1CCCC(CN2CCCC2)CC1 (stereo unspecified)	.
Cc1cc(C)c(S(=O)(=O)n2cc(C)cc2C)c(C)c1	+
c1ccc(-c2nnc([C@H]3CCN(C4CCC4)C3)o2)cc1	.
CCCN1C(=O)c2c(C(=O)NCc3cccc(Cl)c3)ncn2CC1(C)C(=O)NC1CCCC1 (stereo unspecified)	.
CC1CCC(NC(=O)C2(C)Cn3c(cc4occc43)C(=O)N2Cc2ccccc2)CC1 (stereo unspecified)	.
C=CC(=O)N1CCC[C@@H](n2nc(-c3cccc(C(=O)Nc4ccc(C(C)C)c(C)c4)c3)c3c(N)ncnc32)C1	.
CCOCCCNC(=O)N1Cc2c(sc3c2CCCC3)-n2cccc2C1c1cccc(F)c1 (stereo unspecified)	.
O=C(NCc1cccc(Cl)c1)c1cnc2c(c1)N(C(=O)Cc1ccc(O)cc1)CCC2	+	MTase-Glo counter=18µM
COCCNc1ncccc1-c1noc([C@@H]2CCCN2C2CCN(C)CC2)n1	.
COc1ccc2cc3n(c2c1)CC(C)(C(=O)NC1CCCCC1)N(CCCN1CCOCC1)C3=O (stereo unspecified)	.
COc1cc(C(=O)O)ccc1OC1OC(CO)C(O)C(O)C1O (stereo unspecified)	.
O=C(OC[C@H]1O[C@H](O[C@]2(CO)O[C@H](CO)[C@@H](O)[C@@H]2O)[C@H](O)[C@@H](O)[C@@H]1O)c1ccc(O)cc1	.
CN1CCN(Cc2nnc(C(=O)N3CCC[C@@H]3c3ccc(Br)cc3)n2Cc2ccccc2)CC1	.
